Source: the supplement of paper PMC9694430

How the values were obtained:
Assay in all cases: thermal shift delta Tm vs DMSO control; higher = stronger stabilization (binding)
Details in all cases: 12.5 µM; protein concentration 2 µM
LOC_OS02G45750-cb003 = tested on: LOC_OS02G45750-cb003
Summary of the method: (§1)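 Compounds dissolved in DMSO were added to purified rice kinase domain constructs, which had been expressed in E. coli, for differential scanning fluorimetry. Each well held 19.5 μl of 2 μM kinase in 100 mM potassium phosphate pH 7.5, 150 mM NaCl, 10% glycerol and 5 × SYPRO Orange. Fluorescence was followed from 25°C to 95°C at a rate of 0.05°C/s. Shifts in Boltzmann-fitted melting temperature are triplicate means relative to DMSO-only protein.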

LOC_OS02G54510-cb004 = tested on: LOC_OS02G54510-cb004
Summary of the method: as §1

LOC_OS03G04050-cb001 = tested on: LOC_OS03G04050-cb001
Summary of the method: as §1

LOC_OS03G12390-cb001 = tested on: LOC_OS03G12390-cb001
Summary of the method: as §1

LOC_OS03G27990-cb004 = tested on: LOC_OS03G27990-cb004
Summary of the method: as §1

LOC_OS03G50450-cb001 = tested on: LOC_OS03G50450-cb001
Summary of the method: as §1

LOC_OS03G50810-cb003 = tested on: LOC_OS03G50810-cb003
Summary of the method: as §1

LOC_OS04G35114-cb001 = tested on: LOC_OS04G35114-cb001
Summary of the method: as §1

LOC_OS04G38480-cb003 = tested on: T1, LOC_OS04G38480-cb003
T1 sequence (whole entry): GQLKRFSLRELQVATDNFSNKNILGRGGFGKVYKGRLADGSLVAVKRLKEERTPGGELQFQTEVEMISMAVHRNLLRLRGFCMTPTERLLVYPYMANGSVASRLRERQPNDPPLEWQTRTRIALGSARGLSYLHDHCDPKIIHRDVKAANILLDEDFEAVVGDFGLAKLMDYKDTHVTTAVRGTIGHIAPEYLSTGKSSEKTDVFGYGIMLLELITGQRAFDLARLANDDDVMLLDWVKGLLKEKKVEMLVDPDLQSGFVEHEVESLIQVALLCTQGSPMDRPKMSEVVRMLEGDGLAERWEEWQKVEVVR
Summary of the method: as §1

LOC_OS04G41100-cb001 = tested on: T2, LOC_OS04G41100-cb001
T2 sequence (whole entry): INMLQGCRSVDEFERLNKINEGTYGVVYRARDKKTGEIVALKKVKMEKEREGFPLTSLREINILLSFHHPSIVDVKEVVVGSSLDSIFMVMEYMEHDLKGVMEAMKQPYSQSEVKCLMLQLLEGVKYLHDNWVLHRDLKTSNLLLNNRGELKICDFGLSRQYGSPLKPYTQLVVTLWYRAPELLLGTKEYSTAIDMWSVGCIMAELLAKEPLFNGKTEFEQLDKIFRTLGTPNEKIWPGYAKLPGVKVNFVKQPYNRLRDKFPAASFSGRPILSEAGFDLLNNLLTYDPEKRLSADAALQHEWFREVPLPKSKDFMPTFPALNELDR
Summary of the method: as §1

Row | Structure (SMILES) | thermal shift delta Tm (LOC_OS02G45750-cb003) | thermal shift delta Tm (LOC_OS02G54510-cb004) | thermal shift delta Tm (LOC_OS03G04050-cb001) | thermal shift delta Tm (LOC_OS03G12390-cb001) | thermal shift delta Tm (LOC_OS03G27990-cb004) | thermal shift delta Tm (LOC_OS03G50450-cb001) | thermal shift delta Tm (LOC_OS03G50810-cb003) | thermal shift delta Tm (LOC_OS04G35114-cb001) | thermal shift delta Tm (LOC_OS04G38480-cb003) | thermal shift delta Tm (LOC_OS04G41100-cb001)
1 | COc1cc2ncnc(Nc3cccc(Cl)c3)c2cc1OC [AG-1478 (Tyrphostin AG-1478)] | 4.64 °C | 0.2 °C | 0.25 °C | 2.86 °C | 0.56 °C | 0.38 °C | 2.25 °C | 6.57 °C | 2.27 °C | 0.04 °C
2 | CC1(C)C=Cc2c(ccc3c2OC[C@@H](c2ccc(O)cc2O)C3)O1 [Glabridin] | 0.34 °C | -0.24 °C | 0.88 °C | 0.93 °C | 0.6 °C | 0.36 °C | 0.74 °C | 0.79 °C | 1.12 °C | 0.7 °C
3 | COc1cc(C(=O)N2CCC(N3CCN(C)CC3)CC2)ccc1Nc1ncc2c(n1)N(C)c1ccccc1C(=O)N2C | 1.73 °C | 0.29 °C | 0.41 °C | 3.59 °C | 0.46 °C | 0.37 °C | 0.68 °C | 0.65 °C | 3.81 °C | 0.27 °C
4 | O=C(c1cccc(Cl)c1F)N1CCN(Cc2cccc(Nc3nccs3)n2)CC1 | 0.38 °C | 0.15 °C | 0.55 °C | 0.36 °C | 0.38 °C | 0.14 °C | 1.09 °C | 7 °C | 2.88 °C | 0.42 °C
5 | COc1ccc(COc2cc3oc(=O)c4cc(C(C)O)ccc4c3cc2OC)cc1 (stereo not given) [Palomid 529 (P529)] | -0.8 °C | 0.29 °C | 0.37 °C | -0.47 °C | 0.35 °C | 0.19 °C | 0.52 °C | 0.78 °C | 1.4 °C | 0.32 °C
6 | Cn1cc(C2=C(c3ccc(Cl)cc3Cl)C(=O)NC2=O)c2ccccc21 | 1.02 °C | 0.82 °C | 0.78 °C | 0.98 °C | 0.26 °C | 0.6 °C | 0.67 °C | 1.64 °C | 1.13 °C | 0.96 °C
7 | CCCS(=O)(=O)Nc1ccc(F)c(C(=O)c2c[nH]c3ncc(-c4ccc(Cl)cc4)cc23)c1F [Vemurafenib (PLX4032, RG7204)] | 9.27 °C | 1.86 °C | 0.64 °C | 4.44 °C | 0.69 °C | 1.54 °C | 2.6 °C | 4.48 °C | 4.49 °C | 0.68 °C
8 | CCN(CC)CCCCNc1ncc2cc(-c3cc(OC)cc(OC)c3)c(NC(=O)NC(C)(C)C)nc2n1 | 1.08 °C | 0.28 °C | 0.67 °C | 0.06 °C | 0.5 °C | 0.93 °C | 0.47 °C | 0.79 °C | 0.83 °C | 0.46 °C
9 | CNCc1ccc(-c2cc(-c3nc(-c4ccc(S(=O)(=O)C(C)C)cc4)cnc3N)on2)cc1 | 2.46 °C | 0.28 °C | 0.32 °C | 0.54 °C | 0.33 °C | 0.34 °C | 0.97 °C | 4.33 °C | 1 °C | 0.22 °C
10 | CO[C@H]1CC[C@H](N2C(=O)CNc3ncc(-c4ccc(C(C)(C)O)nc4)nc32)CC1 | 0.31 °C | -0.17 °C | 0.09 °C | -0.22 °C | -0.29 °C | 0.22 °C | 0.18 °C | -0.71 °C | 1.62 °C | 0.08 °C
11 | Nc1cc(C(F)(F)F)c(-c2cc(N3CCOCC3)nc(N3CCOCC3)n2)cn1 [Buparlisib (BKM120, NVP-BKM120)] | 0.32 °C | -0.07 °C | 0.3 °C | -0.03 °C | 0.23 °C | 0.11 °C | 0.38 °C | 0.31 °C | 0.85 °C | 0.22 °C
12 | Cc1n[nH]c2ncc(C(=O)N3CCC[C@H]3c3ccc(Cl)cc3)cc12 | 0.21 °C | 0.12 °C | 0.41 °C | 0.13 °C | 0.35 °C | 0.17 °C | 0.18 °C | 0.28 °C | 0.98 °C | 0.46 °C
13 | Nc1nc2cc(-c3ccc4ncc(C(=O)N5CCOCC5)n4c3)ccc2o1 [Serabelisib (INK-1117,MLN-1117,TAK-117)] | 1.65 °C | 0.12 °C | 0.57 °C | 0.22 °C | 0.37 °C | 0.93 °C | 0.42 °C | 1.85 °C | 0.6 °C | 0.51 °C
14 | O=C1c2ccc(Nc3ccc(F)cc3F)cc2CCc2ccc(OC[C@H](O)CO)cc21 [Skepinone-L] | 0.45 °C | -0.21 °C | -0.01 °C | -0.61 °C | 0.11 °C | 0.06 °C | -0.16 °C | 1.82 °C | 1.25 °C | 0.53 °C
15 | CO[C@@H](C)Cn1c(=O)n(C)c2cnc3ccc(-c4cncc(C(C)(C)O)c4)cc3c21 | 1.57 °C | 0.18 °C | 0.72 °C | 0.09 °C | 0.68 °C | 0.89 °C | 0.67 °C | 3.42 °C | 1.29 °C | 0.38 °C
16 | Nc1nccc(Oc2ccc(NC(=O)c3c[nH]cc(-c4ccc(F)cc4)c3=O)cc2F)c1Cl | 1.54 °C | 0.77 °C | 0.58 °C | 0.55 °C | 0.24 °C | 0.31 °C | 1.15 °C | 0.58 °C | 2.79 °C | 3.39 °C
17 | CCOc1cc2ncc(C#N)c(Nc3ccc(OCc4ccccn4)c(Cl)c3)c2cc1NC(=O)/C=C/CN(C)C [Neratinib (HKI-272)] | 4.68 °C | 0.16 °C | 0.41 °C | 0.55 °C | 1.01 °C | 0.39 °C | 1.2 °C | 5.53 °C | 1.27 °C | 0.15 °C
18 | Cc1ccc(F)c(NC(=O)Nc2ccc(-c3cccc4[nH]nc(N)c34)cc2)c1 [Linifanib (ABT-869)] | 0.85 °C | -0.22 °C | 0.3 °C | 3.38 °C | 1.2 °C | 0.4 °C | 0.8 °C | 2.54 °C | 0.22 °C | 1.77 °C
